Measurements reported in PubChem BioAssay AID1508600 (Functional Genomics Laboratory (NCATS/FGL), 2020).
The campaign covered roughly 53,000 sequences. About 3,700 (7%) were called active. Shown is part of a subset that was picked to be rich in actives. Unmarked numbers belong to inactive results.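 The calls were made as follows: active = gene knockdowns whose robust z-score for IL-1 alpha signal is at least 2 or at most -2, so actives lie on both sides; inactive = the rest.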

experiment: Components of the Cytosolic LPS Sensing Pathway: Gene Identification via Genome-wide siRNA Screen; conditions: RAW264.7 macrophages, IL-1a HTRF, actives lie on both sides, screened at 100 nM (by protocol), cells primed 5 h with Pam3CSK4 first;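 also: robust z of the log signal after scaling to non-targeting control siRNA wells of the plate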
How it was run: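 RAW264.7 mouse macrophages reverse-transfected with single siRNAs (100 nM final) for 48h, primed with Pam3CSK4 for 5 hours, then transfected with LipidA for 24 hour. Supernatant IL-1a read by HTRF; values normalized to negative-control median, log-transformed robust z-scores.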

Row | Sequence | z-score
1 | GGGAACUCGAACAAGAAUUTT against Six1 | 1.11
2 | GGAGAAAUGAAGAUUGUGGTT against Tmem218 | -2.31 (active)
3 | CCUAGUGAUUAAAGGGAUGTT against Prss43 | 1.19
4 | GGUCUUGCAUGUCUCUGAGTT against Lrrc47 | -1.45
5 | GGCUACUGUUGCUGCAUUUTT against Lin7c | -2.49 (active)
6 | GGAGAACAUCAAGAACAAUTT against Ap2m1 | 2.08 (active)
7 | GGUCUGGUGUUGUAGGAUATT against Map1lc3b | 2.71 (active)
8 | GGAAAUGUUGCCGUUGUCCTT against Mfsd8 | 2.13 (active)
9 | GGAGGUUACAAUCCAUGAGTT against Anapc1 | -0.951
10 | GCCGUGCAACACUUCUACATT against Esrrb | -0.471
11 | CCACUUAUAACUCAUAGUUTT against Ugt2b34 | 0.0725
12 | GGAGCUGAGGAAAAAGAUUTT against Uhrf1 | -0.993
13 | CCUAAGGAGACACGAAGCCTT against Cfp | -0.119
14 | GCCUUGACAGAGGUAUUGATT against Ovgp1 | -1.46
15 | UACUCGUAUUCUUAAUUGCTT against Acsl1 | -0.272
16 | GGAGAUAAAAAUCCAAGCATT against Stx19 | 0.274
17 | GGCAACUGAAAUGUUUGUUTT against Rap2c | 2.14 (active)
18 | GGCAGCGAUUGACAAAAUGTT against Eefsec | -0.756

Row | Sequence | z-score
19 | GCCUAGCAAUGACUGGGAUTT against Sdhaf2 | -0.635
20 | GGCAAAAGAAUCGUUCUCATT against Ppat | -0.848
21 | GGUACCAGGUAUCUUCAUUTT against Pard6g | 2.95 (active)
22 | GGACACUUUACAGUGAUUGTT against Skint4 | 1.1
23 | CAUUUACAUUCUUAUUACCTT against Olfr473 | -1.43
24 | GCAAUAUGUGACAAACUUCTT against Ptpn22 | 2.06 (active)
25 | GGAGUUGUAGUGAGGGUCATT against Fcgbp | -0.971
26 | GCAGGUUAGAGUCACUUGUTT against Trim67 | 0.143
27 | GGCACAUUCAACAACAUUUTT against Zfp592 | 1.61
28 | GGGAAGUGCAUGCUCAUCUTT against Smarcal1 | -0.187
29 | GCCUUCAUUAUUUUAAUGCTT against Ilf3 | 0.0185
30 | CGACCAGCUUCUAGUGCUUTT against Pcdha8 | -0.431
31 | GGUGUAACUGGGCUGCAUGTT against Avpi1 | 0.269
32 | GCGAAGAGUGAUUGAUCCATT against Myh1 | -0.773
33 | CCACACGUUCCAUUUCUCGTT against Hilpda | -2.65 (active)
34 | GGACUUCACCAUCCACGAATT against Pgap2 | 0.622
35 | GCCUGACGGCACGUAUGUATT against Acox1 | 0.527
